Laboratory results published in PubChem BioAssay (NCI).
The panel holds about 83,000 compounds, 20% with a hit somewhere; the sample as a whole holds those more often.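 96-well plates, one dose, 48 hours. Percent growth reported; active if below 10.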 Unmarked numbers belong to inactive results. Activity calls are given as the source filed them.

Experiments:
Experiment in all cases: NCI-60 one-dose screen, 48 h (100 = growth as untreated, 0 = no growth, -100 = all killed)
HCT-15 colon = settings: 10 µM unless noted
HT29 colon = settings: 10 µM unless noted
SNB-75 CNS = settings: 10 µM unless noted
SNB-19 CNS = settings: 10 µM unless noted
U251 CNS = settings: 10 µM unless noted
PC-3 prostate = settings: 10 µM unless noted
SK-MEL-5 melanoma = settings: 10 µM unless noted
UACC-62 melanoma = settings: 10 µM unless noted
LOX IMVI melanoma = settings: 10 µM
SK-MEL-28 melanoma = settings: 10 µM unless noted
SK-MEL-2 melanoma = settings: 10 µM unless noted
EKVX NSCLC = settings: 10 µM unless noted
SN12C renal = settings: 10 µM unless noted
UO-31 renal = settings: 10 µM unless noted
TK-10 renal = settings: 10 µM unless noted
ACHN renal = settings: 10 µM unless noted
A498 renal = settings: 10 µM unless noted
MOLT-4 leukemia = settings: 10 µM unless noted
CCRF-CEM leukemia = settings: 10 µM unless noted
CAKI-1 renal = settings: 10 µM unless noted

Row | SMILES | growth (HCT-15 colon) | growth (HT29 colon) | growth (SNB-75 CNS) | growth (SNB-19 CNS) [%] | growth (U251 CNS) | growth (PC-3 prostate) | growth (SK-MEL-5 melanoma) | growth (UACC-62 melanoma) | growth (LOX IMVI melanoma) | growth (SK-MEL-28 melanoma) | growth (SK-MEL-2 melanoma) | growth (EKVX NSCLC) | growth (SN12C renal) | growth (UO-31 renal) | growth (TK-10 renal) | growth (ACHN renal) [%] | growth (A498 renal) | growth (MOLT-4 leukemia) | growth (CCRF-CEM leukemia) | growth (CAKI-1 renal)
1 | C[n+]1c(/C=C\C=C\N2CCCCC2)sc2ccccc21 | 57.7% | 1.33% (active) | 14.4% | 15.4 | 14.5% | 2.78% (active) | -59.7% (active) | 3.09% (active) | 14.1% | 39.4% | -51.1% (active) | 5.77% (active) | 7.71% (active) | 52.1% | 22% | 66.2 | 43.5% | -9.41% (active) |  | 
2 | CSCC[C@@H]1C(=O)N(C)[C@H](C(C)(C)C)N1C(=O)c1ccccc1 | 113% | 116% | 85.2% | 114 | 99.3% | 104% | 106% | 101% | 95.4% | 107% | 106% | 102% | 104% | 90.4% | 106% | 110 | 126% | 116% | 111% | 
3 | c1ccc2[nH]c(Cc3nc4ccccc4[nH]3)nc2c1 | 107% | 112% | 94.9% | 130 | 106% | 93.7% | 104% | 105% | 109% | 94.3% | 121% | 104% | 107% | 95.3% | 122% | 96.2 | 98.5% | 110% | 27.9% | 
4 | OCc1cccnc1 | 92.4% | 107% | 102% | 96.8 | 91.8% | 94.7% | 116% | 103% | 104% | 111% | 94% | 107% | 99.2% | 81.7% | 102% | 102 | 78.4% | 109% | 92.1% | 
5 | C/C(O)=C(/C=N\C(=S)Nc1ccc(S(=O)(=O)Nc2nccs2)cc1)C(=O)Nc1ccccc1C | 102% | 116% | 89% | 92.7 | 84% | 84.9% | 93% | 81.8% | 92% | 110% | 115% | 101% | 87.5% | 93.2% | 111% | 99.9 | 60.5% | 83.7% | 87.4% | 
6 | NC(CO)(CO)c1ccccc1 | 97.2% | 100% | 88.7% | 107 | 97.3% | 100% | 97.9% | 101% | 101% | 106% | 107% | 113% | 108% | 88.6% | 96.9% |  | 101% | 108% | 90% | 96.1%
7 | CN1CCCN(C(c2ccccc2)c2ccc(Cl)cc2)CC1 (centres undefined) | 85.9% | 86.6% | 59% | 117 | 97.2% | 86.5% | 94.8% | 106% | 89.4% | 103% | 117% | 94.8% | 101% | 76.3% | 78.3% |  | 56.1% | 89.5% | 103% | 77.5%
8 | Cc1cc(C)cc(OCC(=O)O)c1 | 94.4% | 119% | 94.8% | 97.1 | 103% | 104% | 110% | 98.5% | 98.7% | 107% | 91.4% | 101% | 99.1% | 86.9% | 97.8% | 98.6 | 105% | 124% | 132% | 
9 | CC(=O)Nc1ncc(S(=O)(=O)c2ccc([N+](=O)[O-])cc2)s1 | 105% | 108% | 103% | 114 | 108% | 101% | 113% | 102% | 106% | 111% | 119% | 114% | 104% | 79.4% | 105% | 115 |  | 102% | 101% | 
10 | COC(=O)C1=C(C)C(=O)CC1 | 121% | 98.3% | 94.4% | 104 | 115% | 96.2% | 110% | 100% | 118% | 110% | 115% | 131% | 98.3% | 89% | 108% | 99.7 | 109% | 101% | 99.6% | 
11 | CC1=CC(=Nc2ccc(N(C)C)cc2)C=C(C)C1=O | 85.7% | 98.6% | 75.8% | 106 | 92.7% | 69.9% | 74% | 37.7% | 46.4% | 96.8% | 110% | 93% | 97.3% | 62.3% | 133% |  | 76.8% | 87.6% | 76.1% | 91.2%
12 | CCN(CC)c1ccc2nc3ccc(N=Nc4ccc(N(C)C)cc4)cc3[n+](-c3ccccc3)c2c1 | -10.3% (active) | -31.8% (active) | -98.9% (active) | 40.3 | -52% (active) | 6.24% (active) | -97.4% (active) | -59.1% (active) | -91.9% (active) | -36.1% (active) | -37.1% (active) | -75.2% (active) | -49.5% (active) | -55.1% (active) | 5.74% (active) |  | -25.1% (active) | -20.1% (active) | -21% (active) | -27.8% (active)
13 | COc1ccc(C2CCCCC2=O)cc1 (centres undefined) | 98.6% | 108% | 101% | 111 | 99% | 95.4% | 110% | 110% | 96.6% | 111% | 119% | 102% | 109% | 96.7% |  | 98.7 | 99.7% | 97.9% | 106% | 105%
14 | COc1ccc2c(c1)Nc1ccccc1S2 | 104% | 104% | 108% | 110 | 97.2% | 97.9% | 101% | 96.2% | 113% | 114% | 112% | 105% | 107% |  | 107% | 114 |  | 106% | 104% | 
15 | OC1Cc2ccccc2C1 | 93.3% | 100% | 93.6% | 100 | 105% | 95.4% | 101% | 95.6% | 93.3% | 102% | 107% | 99.9% | 104% |  | 95.9% | 98.3 | 82.9% | 98.9% | 98.1% | 103%
16 | C=C1CC2(OC1=O)C(=O)N(C)c1ccc(I)cc12 (centres undefined) | -53.7% (active) | -74.7% (active) | 38.4% | 64 | 2.89% (active) | -76.6% (active) | -92% (active) | -61.2% (active) | -65.4% (active) | -93.6% (active) | -73.1% (active) | -46.4% (active) | -12% (active) |  | -80.9% (active) |  | -13.6% (active) | -50.1% (active) |  | -91.3% (active)
17 | Cn1c2ccccc2c2nnc(NCCCCO)nc21 | 88.9% | 102% | 56.2% | 94.7 | 103% | 100% | 94.4% | 103% | 89.1% | 109% | 108% | 76.3% | 94.3% |  | 123% | 87.2 | 105% | 97.7% | 107% | 66.4%
18 | Cc1cc2c3ccc(C)[n+](C)c3ccc2n1C | 104% | 39.9% | 67.6% | 30.6 | 12.4% | 8.69% (active) | 48.2% | 78.9% | 43.9% | 86% | 92.4% | 20% | 22.4% |  | 65.6% | 79.4 |  | 25.2% | 36.7% | 
